Measurements: PubChem BioAssay AID1159580 (chemical genetic matrix, 2015)
Several values for one entry are separate records, joined by “and”; a condition that tells them apart may be missing. Equal values may be shown once. The whole screen tested about 5,500 compounds, of which about 2,000 (36%) were called active. Another 18% or so got no clear call; they are omitted. No stated cut-off is given here; in the data, active means normalized growth mostly below about 0.91 (no sharp cut-off); inconclusive means no clear call, values can overlap the other calls; inactive means mostly above about 0.92. The list shows a part of the results.

Assay: chemical genetic growth profiling, strain panel (AID 1159580);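 further: tested at 20 µM; growth read once vehicle control cultures reached saturation at 30 °C; 1 = growth at the plate median or of vehicle wells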
Conditions: S. cerevisiae deletion strains, growth OD

Measured: normalized growth

C=C(C)[C@H]1CC=C(C(=O)O)CC1
inactive: locus YAL013W, strain DEP1, stronger effect = lower value 1.01 | locus YAL021C, strain ccr4, stronger effect = lower value 0.968 | locus YAL026C, strain drs2, stronger effect = lower value 0.958 | locus YAL030W, strain snc1, stronger effect = lower value 0.985 | locus YBL061C, strain skt5, stronger effect = lower value 0.986 | locus YBR009C, strain hhf1, stronger effect = lower value 0.939 | locus YBR023C, strain chs3, stronger effect = lower value 0.985 | locus YBR171W, strain sec66, stronger effect = lower value 0.961 | locus YBR229C, strain ROT2, stronger effect = lower value 1.01 | locus YBR231C, strain swc5, stronger effect = lower value 0.939 | locus YBR279W, strain paf1, stronger effect = lower value 0.972 | locus YCL011C, strain gbp2, stronger effect = lower value 0.973 | locus YCL016C, strain dcc1, stronger effect = lower value 0.979 | locus YCL029C, strain bik1, stronger effect = lower value 0.938 | locus YCL061C, strain MRC1, stronger effect = lower value 0.944 | locus YCL069W, strain vba3, stronger effect = lower value 0.984 | locus YCR088W, strain abp1, stronger effect = lower value 0.994 | locus YDL005C, strain med2, stronger effect = lower value 0.97 | locus YDL035C, strain GPR1, stronger effect = lower value 0.926 | locus YDL040C, strain nat1, stronger effect = lower value 0.995 | locus YDL074C, strain BRE1, stronger effect = lower value 0.945 | locus YDL101C, strain DUN1, stronger effect = lower value 0.976 | locus YDL134C, strain PPH21, stronger effect = lower value 0.944 | locus YDL192W, strain arf1, stronger effect = lower value 0.957 | locus YDR001C, strain nth1, stronger effect = lower value 0.986 | locus YDR069C, strain doa4, stronger effect = lower value 0.999 | locus YDR101C, strain arx1, stronger effect = lower value 0.926 | locus YDR137W, strain rgp1, stronger effect = lower value 1.04 | locus YDR159W, strain sac3, stronger effect = lower value 0.94 | locus YDR162C, strain NBP2, stronger effect = lower value 0.989 | locus YDR297W, strain sur2, stronger effect = lower value 0.971 | locus YDR318W, strain mcm21, stronger effect = lower value 0.938 | locus YDR334W, strain swr1, stronger effect = lower value 0.971 | locus YDR335W, strain msn5, stronger effect = lower value 0.975 | locus YDR388W, stronger effect = lower value 0.952 | locus YDR392W, strain spt3, stronger effect = lower value 0.934 | locus YDR502C, strain sam2, stronger effect = lower value 0.926 | locus YEL003W, strain gim4, stronger effect = lower value 0.943 | locus YEL037C, strain rad23, stronger effect = lower value 0.988 | locus YEL061C, strain CIN8 (second series), stronger effect = lower value 0.991 | locus YEL061C, strain CIN8, stronger effect = lower value 1 | locus YER015W, strain faa2, stronger effect = lower value 0.98 | locus YER016W, strain bim1, stronger effect = lower value 0.992 | locus YER110C, stronger effect = lower value 0.925 | locus YER111C, strain swi4, stronger effect = lower value 0.98 | locus YER155C, strain BEM2 (second series), stronger effect = lower value 1 | locus YER155C, strain BEM2, stronger effect = lower value 0.947 | locus YER167W, strain BCK2, stronger effect = lower value 0.978 | locus YFR010W, strain ubp6, stronger effect = lower value 0.978 | locus YGL086W, strain mad1, stronger effect = lower value 0.965 | locus YGL167C, strain pmr1, stronger effect = lower value 0.978 | locus YGL173C, strain kem1, stronger effect = lower value 0.949 | locus YGL227W, strain vid30, stronger effect = lower value 0.975 | locus YGL240W, strain doc1, stronger effect = lower value 0.956 | locus YGL248W, strain PDE1, stronger effect = lower value 0.97 | locus YGL253W, strain hxk2, stronger effect = lower value 0.944 | locus YGR135W, strain pre9, stronger effect = lower value 0.903 | locus YHR013C, strain ard1, stronger effect = lower value 0.993 | locus YHR027C, strain rpn1, stronger effect = lower value 0.96 | locus YHR079C, strain IRE1 (second series), stronger effect = lower value 0.941 | locus YHR094C, strain hxt1, stronger effect = lower value 0.955 | locus YHR129C, strain ARP1, stronger effect = lower value 0.984 | locus YHR142W, strain chs7, stronger effect = lower value 0.96 | locus YHR200W, strain rpn10, stronger effect = lower value 0.961 | locus YIL066C, strain RNR3, stronger effect = lower value 0.963 | locus YIL073C, strain SPO22, stronger effect = lower value 0.978 | locus YIR030C, strain dcg1, stronger effect = lower value 0.961 | locus YJL092W, strain hpr5, stronger effect = lower value 0.983 | locus YJL095W, strain BCK1 (second series), stronger effect = lower value 0.985 | locus YJL115W, strain asf1, stronger effect = lower value 0.983 | locus YJL129C, strain trk1, stronger effect = lower value 0.911 | locus YJL134W, strain LCB3, stronger effect = lower value 0.996 | locus YJL154C, strain vps35, stronger effect = lower value 0.99 | locus YJL164C, strain tpk1, stronger effect = lower value 0.97 | locus YJL166W, strain qcr8, stronger effect = lower value 0.981 | locus YJL168C, strain set2, stronger effect = lower value 0.968 | locus YJL187C, strain SWE1 (second series), stronger effect = lower value 0.955 | locus YJR043C, strain POL32, stronger effect = lower value 0.916 | locus YKL009W, strain mrt4, stronger effect = lower value 0.954
0.997 (inactive) and 0.788 (active): locus YHR030C, strain SLT2, stronger effect = lower value
active: locus YBR021W, strain FUR4, stronger effect = lower value 0.82 | locus YDL185W, strain tfp1, stronger effect = lower value 0.871 | locus YDR195W, strain ref2 0.844 | locus YGL078C, strain dbp3, stronger effect = lower value 0.804 | locus YGR252W, strain gcn5, stronger effect = lower value 0.606 | locus YHR079C, strain IRE1, stronger effect = lower value 0.703 | locus YIL125W, strain kgd1, stronger effect = lower value 0.78 | locus YJR066W, strain TOR1, stronger effect = lower value 0.747
0.98 (inactive) and 0.786 (active): locus YJL095W, strain BCK1, stronger effect = lower value
